Activation data for 91 compounds are collected here from PubChem BioAssay AID652126 (The Scripps Research Institute Molecular Screening Center, 2013).

The structures appear in SMILES notation. The campaign covered roughly 370,000 compounds. About 3,700 (1%) were called active. This is one part of a sample in which actives are shown more often than they occur.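 The calls were made as follows: active = activation above the mean over all tested compounds plus 3 SD (cut at about 0.9% in these data); inactive = the rest.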

The subject of this assay is Nuclear hormone receptor DAF-12 (Strongyloides stercoralis). The assay is described as follows: ssDAF-12 driven luciferase reporter activation – cell-based, luminescence, HEK293, GRIP1 co-expression, lit1-tk-luc, primary screen (AID 652126).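 Also: 0% = DMSO-only wells and 100% = 3 µM delta7-dafachronic acid wells.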 The following applies: HEK293 ssDAF-12/GRIP1 lit1-tk-luc reporter, at 6.8 µM, active compounds read high, % of 3 µM dafachronic acid response.
Take `O=C(Nc1cc(F)cc(F)c1)OC1CCC12CCC(c1ccccc1)CC2` (stereo unspecified): the activation was -1.11% (inactive).

As for `CC[C@@H](CCC(=O)N(c1ccccc1)c1ccccc1)C1CC1`, the activation is -1.64% (inactive).

For the compound `O=C(COc1ccccc1Cl)Nc1ccccc1C(=O)NC1CC1`, the activation was -0.61% (inactive).

On to `CCOC(=O)c1c(N)sc2c1CCCC2=O`, for which the activation was 1.3% (active).

In the case of `COc1ccc(NC(=S)N2N=CCC2c2ccccc2)cc1` (stereo unspecified), the activation is 0.28% (inactive).

For the compound `CN(CCc1ccccc1)C(=O)Cn1nc(-c2ccccc2)ccc1=O`, the activation was -0.4% (inactive).

For `CN(CCO)S(=O)(=O)c1ccc2c(c1)C(=O)c1cc(S(=O)(=O)N(C)CCO)ccc1-2`, the activation is -1.38% (inactive).

As for `COc1ccccc1-c1nnc(NC(=O)c2cccc(N3C(=O)CCC3=O)c2)o1`, the activation is 1.57% (active).

With `N#Cc1ccccc1OC[C@@H](O)CN1CCC(C(O)(c2ccccc2)c2ccccc2)CC1`, the activation was -0.74% (inactive).

For `Cc1cccc(NC(=O)C[C@H]2CC[C@H]3[C@@H](COc4ccc(NC(=O)Nc5ccccc5)cc4C(=O)N3C)O2)c1`, the activation is -1.84% (inactive).

For the compound `Nc1ccc(C(=O)Nc2ccccc2N)cc1`, the activation was 1.55% (active).

With `COc1ccc(CN2C(=O)N3Cc4cc(OC)ccc4C3CS2(=O)=O)cc1` (stereo unspecified), the activation is -1.71% (inactive).

As for `CCCCCCCCNS(=O)(=O)/C=C/c1cc(C)ccc1CNC(=O)OC(C)(C)C`, the activation was -2.15% (inactive).

Consider `CC(=O)N1CCCN(C2=Nc3ccccc3Sc3ccccc32)CC1`, for which the activation is -1.69% (inactive).

With `CCCCCNC(=O)C(c1ccc(OC)cc1)n1c(=O)c(-c2ccccc2)nc2ccccc21` (stereo unspecified), the activation was -0.6% (inactive).

In the case of `C[C@H]1CCC/C=C/C(=O)c2c(O)cc(O)cc2CC(=O)O1`, the activation was -1.77% (inactive).

For the compound `Cc1ccc(Cn2cc(CN3[C@@H](CC(C)C)COc4ccc(Cl)cc4S3(=O)=O)nn2)cc1`, the activation was -1.11% (inactive).

`O=C(NCCCc1ccccc1)[C@H](Cc1ccccc1)NC1(C(=O)NCCc2c[nH]c3ccccc23)CCC1`: the activation was -0.89% (inactive).

On to `Cc1ccc(-n2c(SCC(=O)Nc3cccc4ccccc34)nnc2-c2ccco2)cc1`, for which the activation was -0.86% (inactive).

For `Cc1cc(OCc2cc(C(=O)NCc3cc(C(C)C)no3)no2)cc(C)c1Cl`, the activation is 1.55% (active).

Consider `c1ccc(-c2c[nH]c(-c3ccccc3)c2)cc1`, for which the activation is 0.36% (inactive).

`O=C(NC1CCC1)c1ccc(C#CC2CC2)cn1`: the activation is 0.89% (inactive).

Consider `CCOC(=O)c1csc(NC(=O)C2CCCN(S(=O)(=O)c3ccc(Cl)s3)C2)n1` (stereo unspecified), for which the activation was -2.1% (inactive).

Take `Cc1[nH]nc(-c2ccc(OCc3cnn(-c4ccccc4)c3)cc2O)c1Oc1ccc(Cl)cc1`: the activation was -0.99% (inactive).

As for `Cc1ccc(C2=Nc3c(ccc4ccccc34)C(c3ccncc3)=NN2)cc1`, the activation is 1.33% (active).

With `COC(=O)C[C@@H]1CC[C@@H]2[C@@H](COc3ccc(NC(=O)Nc4ccc(F)c(F)c4)cc3C(=O)N2C)O1`, the activation is -1.37% (inactive).

Regarding `CC(=O)Nc1ccc(OC[C@@H](O)CN2CCC(C(O)(c3ccccc3)c3ccccc3)CC2)cc1`, the activation was -0.46% (inactive).

Turning to `O=C1C(=O)N(Cc2ccc(-c3ccsc3)cc2)c2ccc(OC(F)(F)F)cc21`, the activation was -0.76% (inactive).

As to `CCn1c(NC(=O)c2nn(C)cc2Br)nc2ccccc21`, the activation was -0.8% (inactive).

On to `COc1ccc(-n2c(SCC(=O)Nc3ccc4c(c3)OCCO4)nnc2-c2ccc(Cl)cc2)cc1`, for which the activation was -1.63% (inactive).

With `COCCCNc1nc2ccccc2nc1NS(=O)(=O)c1ccc(F)cc1`, the activation was -0.23% (inactive).

Regarding `Cc1ccnc(-n2sc3ccccc3c2=O)n1`, the activation was 0.16% (inactive).

`CCOc1ccc(N(CC(=O)Nc2c(C)n(C)n(-c3ccccc3)c2=O)S(=O)(=O)c2ccc(Cl)s2)cc1`: the activation was -0.93% (inactive).

Consider `FC(F)(F)c1ccc2c3n(nc2c1)CCN=C3c1ccc(Cl)cc1`, for which the activation is 1.01% (active).

Regarding `OCCC1CN(Cc2ccc(Oc3ncccn3)cc2)CCN1CCc1ccccc1` (stereo unspecified), the activation was -0.5% (inactive).

For `CCCCCCN1CCS(=O)(=O)N(Cc2ccc(C(F)(F)F)cc2)C(C(=O)OC)C1` (stereo unspecified), the activation is -0.61% (inactive).

With `NC1=NN(c2cccc(C(=O)O)c2)C(=O)C1`, the activation was 0.3% (inactive).

For `Oc1ccc(/C=C/c2c(F)cccc2F)c2cccnc12`, the activation was -1.91% (inactive).

Consider `COC(=O)C1CCN(C(=O)c2cc(=O)[nH]c3ccccc23)CC1`, for which the activation is 1.33% (active).

For `CCN(CC)c1nc(-c2ccccc2)cc(C(F)(F)F)c1C#N`, the activation was -0.98% (inactive).

`COc1ccc(-n2c(SCC(=O)Nc3ccc4cn[nH]c4c3)nnc2-c2cccnc2)cc1`: the activation is -1.16% (inactive).

Consider `Cc1nc2ccc(S(=O)(=O)NCC(=O)O)cc2s1`, for which the activation was -0.93% (inactive).

Turning to `COc1ccc(OC)c(S(=O)(=O)NCCC(C)C)c1`, the activation was 1.47% (active).

`CCCN(c1ccc(C)cc1)c1nc(=O)c2cccnc2s1`: the activation was 1.12% (active).

For `Cc1cccc(-n2cnc(C(=O)NNC(=S)Nc3ccccc3)c2)n1`, the activation is -1.77% (inactive).

Regarding `COC(=O)[C@H](C(C)C)N1CCc2nnn(Cc3ccc(C)cc3)c2-c2ccccc2S1(=O)=O`, the activation is -1.89% (inactive).

For the compound `CCN(CC)CC(=O)Nc1sc2c(c1C(=O)c1ccccc1C)CCC2`, the activation is -1.11% (inactive).

Turning to `NC(=O)c1c(Nc2nc3c(F)cccc3s2)sc2c1CCCC2`, the activation is 1.29% (active).

In the case of `CCCCNC(=O)C[C@@H]1C(=O)N(CCc2ccc(Cl)cc2)C2=CCCC[C@]21C(=O)OCC`, the activation was -2.02% (inactive).

With `CN(Cc1ccccc1)C(=O)COC(=O)/C=C/c1ccc2c(c1)OCO2`, the activation was -0.82% (inactive).

As to `Cc1c(C(=O)Nc2ccccn2)oc2ccc(Br)cc12`, the activation is 1.84% (active).

In the case of `Fc1ccccc1-c1cc2cc3c(cc2cn1)OCO3`, the activation was 0.96% (active).

Consider `CCCCn1nc(C(=O)Nc2cccc(C(=O)NC3CC3)c2)c2ccccc2c1=O`, for which the activation is -1.7% (inactive).

`COc1ccc(CNC(=O)COc2ccccc2C(=O)c2cnn(-c3ccccc3)c2)cc1OC`: the activation is -0.31% (inactive).

For the compound `COc1ccc(-n2c(SCC(=O)NC3CCCC3)nnc2-c2ccncc2)cc1`, the activation was -0.71% (inactive).

`COc1cccc(CNC(=O)C2CCCN(c3nc4ccccc4o3)C2)c1OC` (stereo unspecified): the activation is 1.04% (active).

With `COc1ccc(NC2=CC(=S)NC(C)(C)C2)cc1`, the activation was -0.87% (inactive).

With `Cc1ccc(SCCC(=O)NCc2ccccn2)cc1`, the activation is -1.21% (inactive).

For `Cc1cc(C(=O)NN=C/C=C/c2ccco2)n[nH]1`, the activation is -0.85% (inactive).

As for `CC(C)Cc1cc(C(=O)NCCc2ccccc2)no1`, the activation was 1.34% (active).

`C#CCNC(=O)C[C@H]1C[C@@]2(C(=O)OC)C(=C[C@H](C(C)C)O[C@@H]2C2CC2)N(Cc2ccco2)C1=O`: the activation is -1.02% (inactive).

As for `CCC(C)(C)NC(=O)CN(C(=O)CCC(=O)Nc1cc(C)ccn1)c1ccc2c(c1)OCCO2`, the activation is -1.73% (inactive).

Take `Fc1ccc2cnc(-c3ccccc3)cc2c1`: the activation is 0.89% (inactive).

Regarding `C=CCN1C(C(=O)OC)CN(Cc2cn(Cc3ccccc3)nn2)CCS1(=O)=O` (stereo unspecified), the activation is -1.67% (inactive).

Take `CC(CCN1CCC(C(O)(c2ccccc2)c2ccccc2)CC1)Oc1ccc(C(F)(F)F)cc1` (stereo unspecified): the activation was -0.69% (inactive).

`COc1ccc(C(CNC(=O)c2cc3c(s2)CCCC3)N2CCOCC2)cc1` (stereo unspecified): the activation is -1.09% (inactive).

In the case of `CC(NC(=O)c1ccccc1SCC(=O)N1CCCC1)c1ccccc1` (stereo unspecified), the activation is -0.47% (inactive).

As for `O=C(c1cc(COc2ccc(F)cc2F)on1)N1CCOCC1`, the activation was 0.37% (inactive).

Turning to `COC(=O)C1=CO[C@@H](O[C@@H]2O[C@H](CO)[C@@H](O)[C@H](O)[C@H]2O)C2C1C[C@H](O)[C@@H]2C` (stereo partly specified), the activation was -1.3% (inactive).

On to `CCOc1ccc(NC(=O)c2ccc(NC(=O)CN3C(=O)C(=O)N(CC(C)C)C3=O)cc2)cc1`, for which the activation was -0.14% (inactive).

For the compound `C[C@H](C(=O)N(C)c1ccccc1)[C@@H](O)c1ccc(Cl)cc1`, the activation was -1.24% (inactive).

Regarding `CC(C)(COC(=O)Nc1ccccc1)COC(=O)Nc1ccccc1`, the activation was -0.77% (inactive).

`CN(C)CCNC(=O)Cc1ccc([N+](=O)[O-])cc1`: the activation was -0.65% (inactive).

Take `Brc1ccc(-c2noc(-c3ccccc3)n2)o1`: the activation was 1.12% (active).

On to `COc1cccc(NC(=O)CC2C(=O)NCCN2C(=S)Nc2ccc(F)cc2)c1` (stereo unspecified), for which the activation is -1.35% (inactive).

For `CC(NC(=O)COC(=O)c1ccc2ccccc2n1)c1ccccc1` (stereo unspecified), the activation was -0.49% (inactive).

As to `COC(=O)CCc1sc(Nc2ccc(Br)cc2)nc1-c1ccc(OC)cc1`, the activation was -1.64% (inactive).

For `Cc1cc(Br)cn2c(Cc3ccccc3C(F)(F)F)c(C3CCCCC3)nc12`, the activation was -0.29% (inactive).

Consider `COc1ccc(CSc2nnc(-c3cccc(C)c3)n2C)cc1`, for which the activation is -1.19% (inactive).

`COc1cc(/C=N/Nc2nc3ccccc3s2)ccc1O`: the activation is 2.25% (active).

Regarding `CCCCOCCCNC(=O)C[C@H]1C[C@@]2(C(=O)OC)C(=C[C@H](COCc3ccccc3)O[C@@H]2C)N(Cc2cccc3ccccc23)C1=O`, the activation is -1.25% (inactive).

On to `C/C(=N/NC(=O)c1ccc(Br)o1)c1ccc(C)o1`, for which the activation was 1.57% (active).

On to `Cc1ccc(NC(=O)C2CCCN2C(=O)OCc2ccccc2)cc1C` (stereo unspecified), for which the activation was -0.56% (inactive).

As to `Cc1ccc(NC(=O)Cc2cccc(F)c2)c(S(=O)(=O)N2CCOCC2)c1`, the activation is -0.55% (inactive).

As for `O=C(NCC1COc2ccccc2O1)c1ccc(NC(=O)c2cc(F)ccc2F)cc1` (stereo unspecified), the activation is -0.55% (inactive).

With `Cc1c[nH]c2cccc(-c3ccc(Cl)cc3)c12`, the activation is -0.3% (inactive).

With `CN(C)S(=O)(=O)c1cccc(C(=O)N/N=C\c2ccco2)c1`, the activation was -0.66% (inactive).

In the case of `N#Cc1ccc(C2N=C(c3ccccc3)NO2)cc1` (stereo unspecified), the activation was 0.03% (inactive).

In the case of `Cc1ccc(-n2c(SCC(=O)Nc3cccc4ccccc34)nnc2-c2ccccn2)cc1`, the activation was -1.66% (inactive).

Regarding `O=C(c1cc(C2CCCCN2S(=O)(=O)c2ccccc2)on1)N1CCOCC1` (stereo unspecified), the activation is -1.54% (inactive).

On to `CCOC(=O)C1CCN(S(=O)(=O)c2ccc3c(c2)N(C(C)=O)CCO3)CC1`, for which the activation is -1.19% (inactive).
